According to PMC7862700, “An all-to-all approach to the identification of sequence-specific readers for epigenetic DNA modifications on cytosine”:

Assays:
Experiment in all cases: DAPPL (digital affinity profiling via proximity ligation, sequencing); 10 mM Tris-HCl pH 7.5, 50 mM NaCl, 1 mM DTT, 4% glycerol, room temperature, 30 min; GST-TFs on glutathione beads, 16-mer random dsDNA library, 0.1% formaldehyde crosslink after washing; high values mean tight binding
[1] = target: T1, FLI1 (Homo sapiens, UniProt Q01543 1-452); conditions: protein: recombinant; tags: N-terminal GST; dsDNA, one strand shown
T1 sequence: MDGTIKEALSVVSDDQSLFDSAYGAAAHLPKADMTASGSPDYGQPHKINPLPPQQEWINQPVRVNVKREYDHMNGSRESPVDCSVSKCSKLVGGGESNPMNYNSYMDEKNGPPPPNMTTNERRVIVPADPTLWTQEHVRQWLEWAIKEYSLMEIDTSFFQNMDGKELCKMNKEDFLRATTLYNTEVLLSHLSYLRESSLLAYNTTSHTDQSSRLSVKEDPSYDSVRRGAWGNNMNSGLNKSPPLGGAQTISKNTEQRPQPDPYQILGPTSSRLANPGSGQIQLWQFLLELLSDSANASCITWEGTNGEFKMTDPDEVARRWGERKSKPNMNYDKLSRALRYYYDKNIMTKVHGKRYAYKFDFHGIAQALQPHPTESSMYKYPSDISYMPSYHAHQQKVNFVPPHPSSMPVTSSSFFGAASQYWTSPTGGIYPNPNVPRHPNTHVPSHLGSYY
Summary of the method: (§1)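 Human transcription factors were made in yeast as GST fusions, captured on glutathione beads and barcoded with DNA. With a tag-only sample included, the pool was incubated with 200 nmole of a random double-stranded 16-mer DNA library in Tris/NaCl/DTT/glycerol buffer at room temperature for 30 min, then crosslinked with 0.1% formaldehyde after washing, ligated by proximity, amplified and sequenced. For binding signal, each hexamer's read frequency for a factor is divided by its frequency for the tag-only sample.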

[2] = target: T2, ELK1 (Homo sapiens, UniProt P19419 1-428); conditions: protein: recombinant; tags: N-terminal GST; dsDNA, one strand shown
T2 sequence: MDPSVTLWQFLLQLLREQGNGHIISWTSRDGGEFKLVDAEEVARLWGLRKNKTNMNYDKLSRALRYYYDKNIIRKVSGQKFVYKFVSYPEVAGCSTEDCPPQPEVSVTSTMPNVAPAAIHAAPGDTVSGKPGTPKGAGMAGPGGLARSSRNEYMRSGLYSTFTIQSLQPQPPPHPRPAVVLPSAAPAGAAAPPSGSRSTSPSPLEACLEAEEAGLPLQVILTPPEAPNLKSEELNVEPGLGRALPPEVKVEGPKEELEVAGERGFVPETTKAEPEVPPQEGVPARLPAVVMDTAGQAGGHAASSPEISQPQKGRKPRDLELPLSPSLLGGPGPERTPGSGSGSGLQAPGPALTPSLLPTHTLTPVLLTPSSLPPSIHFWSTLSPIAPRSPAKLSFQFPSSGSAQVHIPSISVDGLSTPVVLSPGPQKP
Summary of the method: as §1

[3] = target: T3, GABPA (Homo sapiens, UniProt Q06546 1-454); conditions: protein: recombinant; tags: N-terminal GST; dsDNA, one strand shown
T3 sequence: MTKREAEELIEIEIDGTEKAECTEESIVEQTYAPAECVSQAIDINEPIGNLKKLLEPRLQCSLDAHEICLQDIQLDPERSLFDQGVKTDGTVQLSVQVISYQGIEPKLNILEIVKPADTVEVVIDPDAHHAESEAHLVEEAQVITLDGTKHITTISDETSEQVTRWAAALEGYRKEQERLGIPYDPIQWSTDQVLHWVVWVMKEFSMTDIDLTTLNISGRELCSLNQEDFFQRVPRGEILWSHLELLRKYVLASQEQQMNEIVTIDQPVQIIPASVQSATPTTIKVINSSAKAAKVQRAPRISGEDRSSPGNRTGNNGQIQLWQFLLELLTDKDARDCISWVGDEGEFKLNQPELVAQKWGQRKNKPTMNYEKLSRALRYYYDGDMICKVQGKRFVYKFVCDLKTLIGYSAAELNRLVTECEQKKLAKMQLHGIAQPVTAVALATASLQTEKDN
Summary of the method: as §1

[4] = target: T4, ERG (Homo sapiens, UniProt P11308 1-479); conditions: protein: recombinant; tags: N-terminal GST; dsDNA, one strand shown
T4 sequence: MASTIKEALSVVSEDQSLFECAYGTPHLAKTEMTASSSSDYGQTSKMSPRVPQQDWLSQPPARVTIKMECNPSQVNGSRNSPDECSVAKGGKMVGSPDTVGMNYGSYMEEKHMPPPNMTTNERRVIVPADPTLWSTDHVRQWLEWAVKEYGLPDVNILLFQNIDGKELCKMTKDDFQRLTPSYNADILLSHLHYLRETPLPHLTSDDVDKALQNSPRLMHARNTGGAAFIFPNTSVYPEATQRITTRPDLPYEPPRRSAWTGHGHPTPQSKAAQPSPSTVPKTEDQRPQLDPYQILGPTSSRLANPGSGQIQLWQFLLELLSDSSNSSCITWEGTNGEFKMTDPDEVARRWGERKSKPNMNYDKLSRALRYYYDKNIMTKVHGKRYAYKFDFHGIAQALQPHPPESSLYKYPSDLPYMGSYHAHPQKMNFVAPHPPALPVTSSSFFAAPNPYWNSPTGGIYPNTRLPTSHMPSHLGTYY
Summary of the method: as §1

[5] = target: ELF1 (Homo sapiens, UniProt P32519 1-619); conditions: protein: recombinant; tags: N-terminal GST; dsDNA, one strand shown
Summary of the method: as §1

[6] = target: T5, EHF (Homo sapiens, UniProt Q9NZC4 1-300); conditions: protein: recombinant; tags: N-terminal GST; dsDNA, one strand shown
T5 sequence: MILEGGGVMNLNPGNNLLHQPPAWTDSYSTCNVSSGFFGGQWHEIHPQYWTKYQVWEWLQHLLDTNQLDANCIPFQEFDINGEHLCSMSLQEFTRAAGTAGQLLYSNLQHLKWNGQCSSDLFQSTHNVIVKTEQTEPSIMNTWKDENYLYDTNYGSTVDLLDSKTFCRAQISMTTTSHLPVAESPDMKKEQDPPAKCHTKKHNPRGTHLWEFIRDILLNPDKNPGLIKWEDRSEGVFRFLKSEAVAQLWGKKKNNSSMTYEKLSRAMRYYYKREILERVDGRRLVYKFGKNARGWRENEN
Summary of the method: as §1

[7] = target: SPI1 (Homo sapiens, UniProt P17947 1-270); conditions: protein: recombinant; tags: N-terminal GST; dsDNA, one strand shown
Summary of the method: as §1

[8] = target: SPIB (Homo sapiens, UniProt Q01892 1-262); conditions: protein: recombinant; tags: N-terminal GST; dsDNA, one strand shown
Summary of the method: as §1

[9] = target: T6, ELK3 (Homo sapiens, UniProt P41970 1-407); conditions: protein: recombinant; tags: N-terminal GST; dsDNA, one strand shown
T6 sequence: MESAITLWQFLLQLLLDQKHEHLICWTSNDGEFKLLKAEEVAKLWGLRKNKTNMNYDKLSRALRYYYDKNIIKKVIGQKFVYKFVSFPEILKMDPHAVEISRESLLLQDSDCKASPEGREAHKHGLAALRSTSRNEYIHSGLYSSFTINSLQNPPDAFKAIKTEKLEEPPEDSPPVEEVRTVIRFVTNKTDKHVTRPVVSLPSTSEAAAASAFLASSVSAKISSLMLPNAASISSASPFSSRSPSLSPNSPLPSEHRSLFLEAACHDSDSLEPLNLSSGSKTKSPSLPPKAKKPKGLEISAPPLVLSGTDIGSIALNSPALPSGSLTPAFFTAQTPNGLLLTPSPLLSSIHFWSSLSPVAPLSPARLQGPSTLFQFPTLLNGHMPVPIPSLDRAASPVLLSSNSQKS
Summary of the method: as §1

[10] = target: T7, FEV (Homo sapiens, UniProt Q99581 1-238); conditions: protein: recombinant; tags: N-terminal GST; dsDNA, one strand shown
T7 sequence: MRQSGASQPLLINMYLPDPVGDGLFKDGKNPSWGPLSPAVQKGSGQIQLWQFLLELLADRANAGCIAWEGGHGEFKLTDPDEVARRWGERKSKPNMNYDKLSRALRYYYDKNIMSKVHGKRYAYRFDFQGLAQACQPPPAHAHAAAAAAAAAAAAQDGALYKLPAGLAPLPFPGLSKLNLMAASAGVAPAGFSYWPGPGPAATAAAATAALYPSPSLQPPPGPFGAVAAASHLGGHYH
Summary of the method: as §1

[11] = target: ETV5 (Homo sapiens, UniProt P41161 1-510); conditions: protein: recombinant; tags: N-terminal GST; dsDNA, one strand shown
Summary of the method: as §1

[12] = target: HSF1 (Homo sapiens, UniProt Q00613 1-529); conditions: protein: recombinant; tags: N-terminal GST; chain copies: 3; dsDNA, one strand shown
Summary of the method: as §1

[13] = target: T8, SPIC (Homo sapiens, UniProt Q8N5J4 1-248); conditions: protein: recombinant; tags: N-terminal GST; dsDNA, one strand shown
T8 sequence: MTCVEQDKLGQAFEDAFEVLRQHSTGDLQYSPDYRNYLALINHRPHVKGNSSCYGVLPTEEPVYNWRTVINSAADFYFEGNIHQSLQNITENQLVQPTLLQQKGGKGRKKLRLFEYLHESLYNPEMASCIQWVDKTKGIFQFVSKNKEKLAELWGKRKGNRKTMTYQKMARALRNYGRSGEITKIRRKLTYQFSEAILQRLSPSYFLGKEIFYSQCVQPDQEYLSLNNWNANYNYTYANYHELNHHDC
Summary of the method: as §1

[14] = target: ELF4 (Homo sapiens, UniProt Q99607 1-663); conditions: protein: recombinant; tags: N-terminal GST; dsDNA, one strand shown
Summary of the method: as §1

[15] = target: T9, ELK4 (Homo sapiens, UniProt P28324-2 1-405); conditions: protein: recombinant; tags: N-terminal GST; dsDNA, one strand shown
T9 sequence: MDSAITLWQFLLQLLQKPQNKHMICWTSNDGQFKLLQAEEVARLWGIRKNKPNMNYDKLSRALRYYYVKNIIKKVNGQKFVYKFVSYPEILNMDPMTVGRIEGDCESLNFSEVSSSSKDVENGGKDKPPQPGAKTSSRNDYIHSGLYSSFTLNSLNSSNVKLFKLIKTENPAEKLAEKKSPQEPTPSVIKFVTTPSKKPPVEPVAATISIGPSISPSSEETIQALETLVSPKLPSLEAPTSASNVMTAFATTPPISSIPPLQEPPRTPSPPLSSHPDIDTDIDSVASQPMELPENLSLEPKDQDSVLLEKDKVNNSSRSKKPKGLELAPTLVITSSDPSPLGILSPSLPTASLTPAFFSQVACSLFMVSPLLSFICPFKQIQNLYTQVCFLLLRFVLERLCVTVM
Summary of the method: as §1

[16] = target: T10, ETV2 (Homo sapiens, UniProt O00321 1-342); conditions: protein: recombinant; tags: N-terminal GST; dsDNA, one strand shown
T10 sequence: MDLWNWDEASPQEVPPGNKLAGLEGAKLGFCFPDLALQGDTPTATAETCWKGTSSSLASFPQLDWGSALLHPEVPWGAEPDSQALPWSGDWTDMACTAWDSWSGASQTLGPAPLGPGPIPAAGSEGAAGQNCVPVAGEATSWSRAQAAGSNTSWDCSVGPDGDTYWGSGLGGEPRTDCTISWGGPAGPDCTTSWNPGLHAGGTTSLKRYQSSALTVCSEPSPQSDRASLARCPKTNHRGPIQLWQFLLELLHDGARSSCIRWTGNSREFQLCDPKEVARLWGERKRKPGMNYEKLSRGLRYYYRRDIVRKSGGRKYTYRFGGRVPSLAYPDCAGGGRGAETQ
Summary of the method: as §1

[17] = target: T11, ELF3 (Homo sapiens, UniProt P78545 1-371); conditions: protein: recombinant; tags: N-terminal GST; dsDNA, one strand shown
T11 sequence: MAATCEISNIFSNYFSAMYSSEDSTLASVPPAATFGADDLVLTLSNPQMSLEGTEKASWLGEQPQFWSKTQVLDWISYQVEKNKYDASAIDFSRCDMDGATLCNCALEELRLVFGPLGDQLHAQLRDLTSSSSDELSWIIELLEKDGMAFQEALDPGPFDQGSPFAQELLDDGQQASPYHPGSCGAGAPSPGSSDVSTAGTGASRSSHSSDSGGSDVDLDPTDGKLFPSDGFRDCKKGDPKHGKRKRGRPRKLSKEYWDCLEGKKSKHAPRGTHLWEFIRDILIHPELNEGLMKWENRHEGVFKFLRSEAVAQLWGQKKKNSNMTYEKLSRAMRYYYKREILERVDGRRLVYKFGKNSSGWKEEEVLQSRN
Summary of the method: as §1

[18] = target: CRX (Homo sapiens, UniProt O43186 1-299); conditions: protein: recombinant; tags: N-terminal GST; dsDNA, one strand shown
Summary of the method: as §1

[19] = target: ETV1 (Homo sapiens, UniProt P50549 1-477); conditions: protein: recombinant; tags: N-terminal GST; dsDNA, one strand shown
Summary of the method: as §1

Sequence of HSF1 (Q00613 whole entry): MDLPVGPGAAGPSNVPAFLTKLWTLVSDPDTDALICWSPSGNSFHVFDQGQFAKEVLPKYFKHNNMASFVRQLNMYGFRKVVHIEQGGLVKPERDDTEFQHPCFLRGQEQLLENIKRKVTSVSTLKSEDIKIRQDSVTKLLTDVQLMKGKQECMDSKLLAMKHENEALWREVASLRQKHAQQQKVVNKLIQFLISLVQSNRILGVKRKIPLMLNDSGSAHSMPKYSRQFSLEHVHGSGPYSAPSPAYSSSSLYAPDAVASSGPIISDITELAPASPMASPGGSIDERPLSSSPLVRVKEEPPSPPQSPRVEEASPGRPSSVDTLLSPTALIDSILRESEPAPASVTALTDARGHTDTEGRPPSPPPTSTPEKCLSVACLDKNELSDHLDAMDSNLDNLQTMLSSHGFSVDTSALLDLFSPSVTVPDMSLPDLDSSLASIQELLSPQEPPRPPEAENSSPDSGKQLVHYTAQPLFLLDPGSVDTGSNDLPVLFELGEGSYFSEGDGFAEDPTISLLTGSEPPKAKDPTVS
Sequence of ETV1 (P50549 whole entry): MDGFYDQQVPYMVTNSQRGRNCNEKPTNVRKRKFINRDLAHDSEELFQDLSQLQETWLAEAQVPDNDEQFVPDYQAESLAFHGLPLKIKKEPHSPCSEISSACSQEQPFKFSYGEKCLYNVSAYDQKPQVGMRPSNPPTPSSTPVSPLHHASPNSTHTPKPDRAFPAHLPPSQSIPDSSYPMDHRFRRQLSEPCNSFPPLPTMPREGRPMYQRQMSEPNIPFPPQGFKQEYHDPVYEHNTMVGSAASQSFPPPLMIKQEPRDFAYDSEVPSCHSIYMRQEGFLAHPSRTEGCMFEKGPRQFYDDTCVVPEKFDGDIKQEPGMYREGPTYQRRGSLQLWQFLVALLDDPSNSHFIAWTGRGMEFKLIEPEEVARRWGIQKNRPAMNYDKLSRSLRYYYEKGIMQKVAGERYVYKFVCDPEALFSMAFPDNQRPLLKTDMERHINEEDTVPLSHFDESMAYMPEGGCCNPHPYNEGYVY
Sequence of SPIB (Q01892 whole entry): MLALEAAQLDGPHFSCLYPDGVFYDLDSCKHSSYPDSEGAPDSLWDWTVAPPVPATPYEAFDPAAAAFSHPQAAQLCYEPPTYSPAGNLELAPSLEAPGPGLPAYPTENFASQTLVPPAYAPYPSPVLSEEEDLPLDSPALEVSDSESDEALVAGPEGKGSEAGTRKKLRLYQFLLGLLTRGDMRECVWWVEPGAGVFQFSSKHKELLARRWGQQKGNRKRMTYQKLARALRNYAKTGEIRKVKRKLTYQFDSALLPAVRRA
Sequence of ETV5 (P41161 whole entry): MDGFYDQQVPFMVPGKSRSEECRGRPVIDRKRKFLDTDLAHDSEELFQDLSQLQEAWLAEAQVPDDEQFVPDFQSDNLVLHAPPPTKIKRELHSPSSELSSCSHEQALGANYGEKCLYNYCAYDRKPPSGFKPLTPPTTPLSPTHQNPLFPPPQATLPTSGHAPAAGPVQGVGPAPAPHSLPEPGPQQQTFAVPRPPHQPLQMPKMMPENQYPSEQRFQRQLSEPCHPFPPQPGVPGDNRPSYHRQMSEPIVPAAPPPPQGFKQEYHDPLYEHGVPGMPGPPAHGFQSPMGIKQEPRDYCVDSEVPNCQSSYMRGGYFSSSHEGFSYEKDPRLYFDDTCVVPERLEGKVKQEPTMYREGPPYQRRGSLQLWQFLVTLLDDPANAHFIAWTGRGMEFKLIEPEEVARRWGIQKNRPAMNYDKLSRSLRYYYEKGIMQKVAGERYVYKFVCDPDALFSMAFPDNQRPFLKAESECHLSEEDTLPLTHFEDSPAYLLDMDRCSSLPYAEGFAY
Sequence of ELF1 (P32519 whole entry): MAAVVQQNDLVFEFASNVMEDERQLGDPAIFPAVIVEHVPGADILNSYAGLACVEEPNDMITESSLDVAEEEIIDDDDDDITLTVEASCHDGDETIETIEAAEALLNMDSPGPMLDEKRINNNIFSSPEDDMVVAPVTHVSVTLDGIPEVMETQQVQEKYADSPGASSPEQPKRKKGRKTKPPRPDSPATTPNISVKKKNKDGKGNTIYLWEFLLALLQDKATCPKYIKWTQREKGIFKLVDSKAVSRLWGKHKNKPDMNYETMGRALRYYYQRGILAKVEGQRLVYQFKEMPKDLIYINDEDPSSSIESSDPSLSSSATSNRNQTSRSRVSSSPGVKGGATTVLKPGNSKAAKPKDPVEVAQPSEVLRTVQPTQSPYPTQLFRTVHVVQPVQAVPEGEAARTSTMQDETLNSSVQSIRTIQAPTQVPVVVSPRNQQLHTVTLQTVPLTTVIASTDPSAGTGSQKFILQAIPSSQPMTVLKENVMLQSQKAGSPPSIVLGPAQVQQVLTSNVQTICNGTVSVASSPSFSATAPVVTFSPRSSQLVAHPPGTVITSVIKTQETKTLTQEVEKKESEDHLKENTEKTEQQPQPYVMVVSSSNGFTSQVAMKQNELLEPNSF
Sequence of CRX (O43186 whole entry): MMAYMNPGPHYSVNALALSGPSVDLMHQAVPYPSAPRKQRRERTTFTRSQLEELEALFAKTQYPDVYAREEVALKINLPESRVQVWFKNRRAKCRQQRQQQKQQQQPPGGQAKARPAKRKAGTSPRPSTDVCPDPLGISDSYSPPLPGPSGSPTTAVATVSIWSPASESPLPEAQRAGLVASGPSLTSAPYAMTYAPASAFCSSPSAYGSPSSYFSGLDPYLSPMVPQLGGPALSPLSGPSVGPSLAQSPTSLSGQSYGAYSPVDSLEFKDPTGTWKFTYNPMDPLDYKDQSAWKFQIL
Sequence of ELF4 (Q99607 whole entry): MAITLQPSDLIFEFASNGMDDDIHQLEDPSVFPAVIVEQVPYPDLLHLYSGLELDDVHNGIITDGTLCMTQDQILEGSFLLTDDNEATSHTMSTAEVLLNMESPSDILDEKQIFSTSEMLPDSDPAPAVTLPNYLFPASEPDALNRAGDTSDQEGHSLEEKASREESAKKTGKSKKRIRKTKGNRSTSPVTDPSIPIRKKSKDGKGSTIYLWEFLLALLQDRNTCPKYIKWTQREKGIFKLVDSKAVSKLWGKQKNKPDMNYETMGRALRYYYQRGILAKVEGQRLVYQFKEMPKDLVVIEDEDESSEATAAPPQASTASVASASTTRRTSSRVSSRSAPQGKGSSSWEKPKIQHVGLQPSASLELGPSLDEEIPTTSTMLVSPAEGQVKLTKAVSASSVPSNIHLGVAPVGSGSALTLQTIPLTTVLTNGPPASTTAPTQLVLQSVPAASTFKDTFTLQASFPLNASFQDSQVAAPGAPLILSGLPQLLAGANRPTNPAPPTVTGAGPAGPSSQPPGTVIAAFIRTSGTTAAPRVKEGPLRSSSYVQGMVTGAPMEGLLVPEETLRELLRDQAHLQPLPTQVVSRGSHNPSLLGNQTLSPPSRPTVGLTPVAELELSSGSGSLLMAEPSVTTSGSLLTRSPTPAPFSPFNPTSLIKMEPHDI

TCCAAA
binding signal [1]: 1.08 fold enrichment (6-mer frequency, TF over GST control)
binding signal [2]: 1.18 fold enrichment (6-mer frequency, TF over GST control)
binding signal [3]: 1.31 fold enrichment (6-mer frequency, TF over GST control)
binding signal [4]: 1.19 fold enrichment (6-mer frequency, TF over GST control)
binding signal [5]: 1.18 fold enrichment (6-mer frequency, TF over GST control)
binding signal [6]: 1.1 fold enrichment (6-mer frequency, TF over GST control)
binding signal [7]: 1.12 fold enrichment (6-mer frequency, TF over GST control)
binding signal [8]: 1.17 fold enrichment (6-mer frequency, TF over GST control)
binding signal [9]: 1.17 fold enrichment (6-mer frequency, TF over GST control)
binding signal [10]: 1.18 fold enrichment (6-mer frequency, TF over GST control)
binding signal [11]: 1.12 fold enrichment (6-mer frequency, TF over GST control)
binding signal [12]: 1.3 fold enrichment (6-mer frequency, TF over GST control)
binding signal [13]: 1.11 fold enrichment (6-mer frequency, TF over GST control)
binding signal [14]: 1.25 fold enrichment (6-mer frequency, TF over GST control)
binding signal [15]: 1.17 fold enrichment (6-mer frequency, TF over GST control)
binding signal [16]: 1.01 fold enrichment (6-mer frequency, TF over GST control)
binding signal [17]: 1.16 fold enrichment (6-mer frequency, TF over GST control)
binding signal [18]: 1.26 fold enrichment (6-mer frequency, TF over GST control)
binding signal [19]: 1.1 fold enrichment (6-mer frequency, TF over GST control)
